Screening results deposited in PubChem BioAssay by National Center for Advancing Translational Sciences (NCATS).
D3 ag: activates the human D3 dopamine receptor. P35462. D3R DiscoveRx beta-arrestin cells, luminescence, 90 min. max activation, %. actives 0.58% (n = 410,000). AID 652048; in the data active means max activation above about 30%; further: 0% is about no effect
Target sequence (P35462 whole entry, looked up): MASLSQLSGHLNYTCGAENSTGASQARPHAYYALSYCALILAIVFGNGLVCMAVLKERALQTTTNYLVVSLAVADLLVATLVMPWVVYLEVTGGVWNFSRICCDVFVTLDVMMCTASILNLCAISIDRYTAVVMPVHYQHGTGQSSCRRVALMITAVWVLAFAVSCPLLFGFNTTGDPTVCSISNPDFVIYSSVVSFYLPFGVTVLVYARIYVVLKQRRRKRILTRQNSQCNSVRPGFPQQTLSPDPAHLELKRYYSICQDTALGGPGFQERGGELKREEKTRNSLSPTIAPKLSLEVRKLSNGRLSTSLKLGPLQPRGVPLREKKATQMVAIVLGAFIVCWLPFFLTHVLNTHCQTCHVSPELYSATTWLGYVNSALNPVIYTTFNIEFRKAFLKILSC
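Cells at 1500/well, incubated overnight, then treated with pinned compounds (dopamine as control) for 90 min at 37 degrees C. DiscoveRx reagent added for 30 - 60 minutes at room temperature; luminescence read.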
TDP1 cell noCPT: qHTS for Inhibitors of human tyrosyl-DNA phosphodiesterase 1 (TDP1): qHTS in cells in absence of CPT; DT40 Tdp1-/- hTDP1 cells, no CPT, ATP luminescence, 48 h; Potency, µM (top dose mostly 46.2 µM), for inactives: top-dose activity change, negative = growth inhibition, hits mostly inhibitors; actives 15% (n = 420,000); further: potency means the concentration at half of the fitted maximal effect; on the % scale 0 is the no-effect control and ±100 the full control effect; nearly all actives have a fitted effect of over 55% in size
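Chicken DT40 Tdp1-/- cells complemented with human TDP1, screened without camptothecin (DMSO vehicle only), 400 cells/well. Compounds pin-transferred, cells incubated at 37 °C for at least 48 hr. Growth read as ATP-dependent luminescence (CellTiter-Glo, 30 min at RT).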
ClpP mod: qHTS Assay for Activators of ClpP | purified B. subtilis ClpP, FRET peptide cleavage, 20 min | Potency, µM (highest dose often 57.5 µM), without a hit: at the highest dose activity change, negative = active | actives 1.9% (n = 340,000) | AID 651965, 2013; active means well fitted falling curve with a large enough effect; inconclusive means small, poorly fitted or top-dose-only effect; inactive means no such curve, though single readings can be large or run the other way; further: potency means the concentration at half of the fitted maximal effect; the source files actives as falling curves though it sought activators and does not explain the sign; nearly all actives have a fitted effect of over 65% in size
Target sequence (P80244 whole entry, looked up): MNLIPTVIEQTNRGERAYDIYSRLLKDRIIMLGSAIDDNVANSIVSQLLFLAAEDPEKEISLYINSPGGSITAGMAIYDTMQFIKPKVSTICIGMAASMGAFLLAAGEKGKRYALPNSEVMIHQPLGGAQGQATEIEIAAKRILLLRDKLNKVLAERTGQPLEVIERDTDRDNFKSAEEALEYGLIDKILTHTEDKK
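Buffer: 100 mM Tris/HCl pH8, 100 mM KCl, 0.05% low protease BSA, 2.5% glycerol, 0.01% Tween-20. ClpP 10 microg/mL final; 20 min RT; delta FRET normalized to ADEP and DMSO controls.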
DT40 TDP1 CPT: growth inhibition of DT40 Tdp1-/-;hTDP1 cells with camptothecin (screen for TDP1 inhibitors); actives 12% (n = 420,000); chicken DT40 Tdp1-/-;hTDP1 cells + 20 nM CPT, ATP luminescence, 48 h; Potency, µM (titrated, usually from 46.2 µM), for inactives: top-dose activity change, negative = growth inhibition, actives largely listed as inhibitors; further: potency means the concentration at half of the fitted maximal effect; on the % scale 0 is the no-effect control and ±100 the full control effect; nearly all actives have a fitted effect of over 55% in size
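Chicken DT40 Tdp1-/- cells stably complemented with human TDP1 were seeded at 400 cells/well in medium containing 20 nM camptothecin, exposed to pin-transferred compounds, and grown at 37 °C for at least 48 hr. Viability was read as ATP luminescence.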
DRD3 antagonist: D3 dopamine receptor (human) antagonism. AID 652054. P35462. max response, negative = inhibition, %. actives 2.5% (n = 360,000). D3R cells, DiscoveRx beta-arrestin luminescence, antagonist mode; hits give low values; in the data active means max response below about -50%; inconclusive means no clear call, values can overlap the other calls; further: on the % scale 0 is the no-effect control and ±100 the full control effect
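Cells expressing the human receptor were seeded at 1500 cells/well, incubated overnight at 37 degrees C in 5% CO2, then exposed to library compounds with dopamine controls for 90 minutes at 37 degrees C before luminescent detection.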
IL-1B inflam inh: blocks inflammasome-driven IL-1 beta release; THP-1 LPS/ATP IL-1B secretion, AlphaLISA, 16 h; hits give low values; activity change, % at 57.5 µM; actives 4.7% (n = 360,000); AID 743279; in the data active means activity change below about -50%; inconclusive means mostly about -30% to -49%; further: on the % scale 0 is the no-effect control and ±100 the full control effect
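THP-1 cells pretreated 1 hr with compounds (up to 57.5 uM final), then stimulated with LPS (250 ng/mL final) plus ATP (1.25 mM final); secreted IL-1B measured by AlphaLISA after 16 hr, decreased signal indicating inhibition.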
The depositor's hits bear a star; u = inconclusive; x = no result given; [ ] = remark or other dose. Hits are enriched below; roughly 21% of the tested compounds scored in any of these assays. Unless noted, the call rests on the fitted dose curve; in most records, active means well fitted inhibition curve with a large enough effect; inconclusive means small, poorly fitted or top-dose-only effect; inactive means flat fitted curve, though single readings scatter.

SMILES	D3 ag	TDP1 cell noCPT	ClpP mod	DT40 TDP1 CPT	DRD3 antagonist	IL-1B inflam inh
Cc1cc(=O)n2c3ccccc3n(CC(O)CN3CCN(CCO)CC3)c2c1C#N (stereo unspecified)	-3.1	-24.8%	x	-1.8%	-26.6	u
Cc1ccc(NC(=O)c2cc(=O)[nH]c3ccccc23)cc1	-8.6	23.4%	-3.6%	-2.0%	-15.3	-7.9
CCc1cc([N+](=O)[O-])cc(CC)c1N	0.9	-15.2%	-6.8%	-0.8%	10.2	-8.8
COc1ccc(/C=N/NC(=O)CN(C)C(=O)OCc2ccccc2)cc1OC	2.1	-0.6%	29.6%	-0.3%	-0.4	3.9
Cc1ccc(C(=O)COC(=O)C2C3C=CC(C3)C2C(=O)OCC(=O)c2ccc(C)c(C)c2)cc1C (stereo unspecified)	-4.7	u	-1.2%	u	-21.7	-53.5*
COc1cccc(NS(=O)(=O)c2ccc3c(c2)C2C=CCC2C(c2ccc(C(=O)O)cc2)N3)c1 (stereo unspecified)	3.6	-11.0%	0.6%	-9.0%	-29.9	13.0
CCC[n+]1c(C)sc2c3c(ccc21)CCCC3	-3.2	2.31µM*	x	1.84µM*	-24.8	-96.8*
O=C(Nc1cccc(S(=O)(=O)N2CCOCC2)c1)c1cc(S(=O)(=O)N2CCOCC2)c(Cl)cc1Cl	-11.2	u	0.1%	14.6µM*	36.9	-0.8
COc1ccc(NC2CCCN(C(=O)Cn3ccc(C)n3)C2)cc1OC (stereo unspecified)	4.8	-0.2%	-16.5%	8.5%	24.6	1.2
CC(=O)Nc1ccc(OCc2cccc([N+](=O)[O-])c2)cc1	-10.7	u	x	16.4%	1.3	0.0
O=C(O)c1ccc(CSc2nc3ccccc3[nH]2)cc1	3.3	0.9%	0.6%	-1.5%	3.9	0.0
COc1ccc(C2=C(C)C(N3CCC(C(=O)Nc4cc(C)ccc4C)CC3)=NS2(=O)=O)cc1	7.2	-19.8%	1.7%	-3.4%	x	x
CC(C)Cc1ccc(C(C)C(N)=Nc2ccc(O)cc2)cc1 (stereo unspecified)	-6.5	16.4µM*	x	25.9µM*	-16.6	x
Cc1onc(-c2ccccc2)c1C(=O)O/N=C(\N)c1ccc([N+](=O)[O-])o1	0.1	14.6µM*	1.0%	16.4µM*	-23.3	-5.3
Cc1cccc(C)c1NC(=S)NCCSc1ccc(Cl)cc1	-12.3	u	x	u	-28.9	-72.1*
COc1ccccc1-c1cnn2c(NCc3ccccc3)cc(C)nc12	-1.0	u	4.4%	u	1.1	-19.8
COc1ccc(CN(CC(=O)NCCc2ccccc2)C(=O)CCC(=O)Nc2cc(C)ccn2)cc1	-1.1	-15.7%	x	-4.3%	1.2	20.6
CC(=O)c1nc2ccccc2n1CCc1ccccc1	1.7	-19.8%	-15.3%	-28.9%	3.7	58.0
COc1cccc(NC(=O)c2ncc(Cl)c(Cl)c2Cl)c1	-3.5	5.17µM*	-0.6%	7.31µM*	11.4	-14.8
Cc1ccc(O)c(-c2cc(C(=O)Nc3ccc(S(=O)(=O)Nc4nc(C)cc(C)n4)cc3)[nH]n2)c1	4.7	-26.3%	-8.6%	0.7%	0.8	32.8
CN(Cc1ccccc1F)C(=O)c1cccc(NC(=O)CC2SC(N3CCCCC3)=NC2=O)c1 (stereo unspecified)	2.1	23.1µM*	x	18.4µM*	1.7	-1.1
COCCNc1nnc(Cc2ccc(Cl)cc2)c(=O)[nH]1	1.7	22.1%	-2.0%	-21.5%	-14.0	9.7
CCC(C)(C)NC(=O)C(Sc1ccccc1)c1ccccc1 (stereo unspecified)	1.4	u	x	-16.8%	-4.3	-18.4
COc1ccc([C@H]2/C=C\CN(S(=O)(=O)c3ccc(C)cc3)[C@@H](C)C(=O)N2Cc2ccc(F)cc2)cc1	0.0	u	-1.3%	18.4µM*	0.0	26.0
COc1ccc(OC)c2sc(N3CCN(C(=O)c4ccco4)CC3)nc12	2.0	-19.7%	0.7%	-2.5%	x	x
SMILES	D3 ag	TDP1 cell noCPT	ClpP mod	DT40 TDP1 CPT	DRD3 antagonist	IL-1B inflam inh
N#Cc1nc(-c2ccc(OCc3ccccc3)cc2)oc1NCc1ccco1	0.3	-27.0%	10µM*	-27.1%	0.0	-6.6
Cc1nc2cc(NC(=O)[C@@H]3C[C@@H](Sc4ccccn4)CN3Cc3ccc4c(c3)OCCO4)ccc2s1	x	-9.2%	x	7.8%[9.04 µM]	x	x
CCCNC(=O)c1ccc(N2CCC3(CC2)CC(c2ccccc2)=NO3)c(NC(=O)c2ccco2)c1	-20.2	16.4µM*	u	18.4µM*	53.4	-14.9
CC1=C(C#N)c2nc(N)c(C#N)c(C)c2/C1=C\c1ccc(-c2ccccc2C(=O)O)o1	3.4	-5.7%	x	-6.3%	-7.1	-87.5*
COC1C=COC2(C)Oc3c(C)c(O)c4c(O)c(c(CN5CCN(C)CC5)c(O)c4c3C2=O)NC(=O)C(C)=CC=CC(C)C(O)C(C)C(O)C(C)C(OC(C)=O)C1C (stereo unspecified)	-4.8	20.6µM*	-6.8%	23.1µM*	-1.4	-6.3
CSc1ccc(/C=C(\C#N)C(=O)NC2CCCCC2)cc1	0.6	20.6µM*	100.3%	u	-3.5	-4.8
Cc1ccc(-c2nn(-c3ccc(F)cc3)cc2C(=O)NCC2CCCO2)cc1 (stereo unspecified)	-7.2	u	0.3%	u	19.1	-5.2
CCn1c(=N)n(CC(=O)c2ccco2)c2ccccc21	-1.0	u	-4.9%	13µM*	-4.4	18.3
COc1ccccc1-c1cncnc1NCc1cccc(C)c1	x	20.6µM*	x	u	x	x
Cc1ccc(Cl)c2c(N=Nc3ccccc3)c(O)[nH]c12	4.0	-26.5%	-2.3%	-13.1%	-7.7	39.9
O=C(NCCC(=O)N(Cc1ccco1)Cc1cccs1)c1ccccc1Cl	-3.8	u	-0.6%	u	-8.4	-14.4
CN(C)N1C(=O)c2c(Cl)c(Cl)c(Cl)c(Cl)c2C1=O	-0.6	-16.3%	x	-15.0%	-14.3	u
Cc1ccc(NC(=O)COC(=O)Cc2ccsc2)c(C)c1	8.6	-12.7%	x	1.2%	3.1	7.5
O=[N+]([O-])c1ccc(-c2cn3nc(-c4ccccc4)c(-c4ccccc4)nc3n2)cc1	14.0	u	x	4.4%	12.9	x
Cn1cccc1-c1nc2ccc([N+](=O)[O-])cc2[nH]1	-10.1	u	x	-0.8%	-29.2	-16.1
